KCC2 mod = KCC2 (human) Cl- transport modulation | Q9H2X9 | KCC2 cells, thallium flux FluoZin-2 fluorescence | B-score of Tl+ flux slope (higher = more flux/activation; lower = inhibition) at 10 µM | 190,000 compounds, 2.2% hits | AID 1456;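 active means thallium flux slope and its plate-corrected score both differing from the plate sample mean at a set confidence after two filtering rounds, in either direction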;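 further: slope of fluorescence scaled to starting intensity during 10 to 20 s after thallium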
Insulin prom up = MIN6 insulin promoter up-regulation | AID 1625 | MIN6 insulin promoter-GFP reporter, high-content imaging; stronger effect = higher value | 190,000 compounds, 0.3% hits | z-score at 5 µM;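 active means z-score above 3 at 5 µM with at least 500 cells counted in the well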
Insulin prom inh = TRM-6 insulin promoter activity inhibition; TRM-6 cells (human fetal islet line), insulin promoter-eGFP reporter, imaging; reporter expression induced with tamoxifen; inhibition, % at 2 µM; 130,000 compounds, 0.9% hits;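 active means inhibition above the mean plus 3 SD, with well images judged a real hit on visual review, cut at about 60% in these data, passing the limit was not always enough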
WT yeast gro inh = growth inhibition of WT yeast, mitochondrial fusion screen | inhibition, % at 10 µM | 190,000 compounds, 2.1% hits | AID 1362 | mitochondrial fusion phenotypic screen, WT strain; in the data active means inhibition above about 58%; tested in S. cerevisiae
ROMK primary = modulators of human ROMK potassium channel. B-score at 10 µM. 130,000 compounds, 2% hits. Tet-inducible ROMK, thallium flux fluorescence; actives lie on both sides. AID 1918. P48048;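 active means signal ratio slope over the read window, or its plate-corrected B-score, at least 3 SD from the plate mean, either direction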;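 further: B-score of the F/F0 ratio slope over 7 to 12 s after thallium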
Target sequence (P48048 whole entry, looked up): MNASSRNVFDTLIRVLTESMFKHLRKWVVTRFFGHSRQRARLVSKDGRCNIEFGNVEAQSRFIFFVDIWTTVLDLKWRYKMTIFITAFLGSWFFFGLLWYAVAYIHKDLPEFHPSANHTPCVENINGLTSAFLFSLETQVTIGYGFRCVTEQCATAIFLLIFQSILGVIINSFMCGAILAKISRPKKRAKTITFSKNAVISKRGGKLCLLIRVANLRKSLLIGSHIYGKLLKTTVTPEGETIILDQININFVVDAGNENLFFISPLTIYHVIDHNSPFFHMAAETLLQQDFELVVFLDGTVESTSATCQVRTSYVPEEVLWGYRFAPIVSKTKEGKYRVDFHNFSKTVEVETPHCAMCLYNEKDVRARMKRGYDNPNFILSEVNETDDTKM
Lmaj promast = Leishmania major promastigote growth inhibition. inhibition, % at 10 µM. 200,000 compounds, 9% hits. AID 1063. Leishmania major promastigotes, resazurin fluorescence viability; in the data active means inhibition above about 50%;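 further: promastigotes grown with compound for 44 hours at 28 °C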
Large screens that a line does not name were inactive. Most compounds without a hit are left out; they make up all but 12% or so of the library.

Fc1cccc(F)c1-n1c(CN2CCOCC2)csc1=S	none
Cc1ccc(C(C(=O)NC2CCCC2)N2CCCC(C)C2)cc1 (stereo not drawn)	none (no result: Insulin prom inh, ROMK primary)
COC(=O)Cn1c(=NC(=O)c2ccc(S(=O)(=O)N3CCc4ccccc4C3)cc2)sc2cc(OC)ccc21	Lmaj promast 87
C=CCn1c(SCc2nc3ccccc3[nH]2)nnc1-c1cccc(OC)c1	none (no result: ROMK primary)
O=C(Nc1ccc2c(c1)OCO2)c1ccccc1SCC(=O)N1CCCC1	WT yeast gro inh 65 (no result: KCC2 mod)
CC1CN(CC(O)COC(c2ccccc2)c2ccccc2)CC(C)O1 (stereo not drawn)	Lmaj promast 86
Cc1ccccc1NS(=O)(=O)c1ccc(C)c(C(N)=O)c1	none (no result: ROMK primary)
CCOC(=O)/C(C#N)=C(C)/C=C1\Sc2ccccc2N1CC	none
Clc1ccc(CSc2nnc(-c3ccccn3)n2Cc2ccco2)c(Cl)c1	WT yeast gro inh 60 (no result: KCC2 mod)
COCCn1c(-c2cccc([N+](=O)[O-])c2)nc2c1c(=O)[nH]c(=O)n2Cc1ccccc1	Lmaj promast 84 (no result: ROMK primary)
COc1ccccc1Oc1ccc(S(=O)(=O)N2CCOCC2)cc1S(=O)(=O)N1CCOCC1	none (no result: Insulin prom up, ROMK primary)
O=C1OC(Nc2ccc(F)c([N+](=O)[O-])c2)c2ccccc21 (stereo not drawn)	none (no result: Insulin prom up, Insulin prom inh, WT yeast gro inh, Lmaj promast)
COc1ccc(NC(=O)N2CCCCC2)cc1	Insulin prom inh 80.0 (no result: KCC2 mod, ROMK primary)
CCN1C(=O)c2cccc3c(S(=O)(=O)NCCCN4CCOCC4)ccc1c23	Lmaj promast 78.0 (no result: KCC2 mod)
CCOC(=O)c1cnc(-n2nc(C)cc2C)nc1N(CC)CC	WT yeast gro inh 70
CCCn1nc(C(=O)OCC(=O)NC(C)c2ccccc2)c2ccccc2c1=O (stereo not drawn)	none (no result: Insulin prom inh)
CC1=C(C)/C(=N\OC(=O)/C=C/c2ccccc2)C=CC1=O	Lmaj promast 100 (no result: ROMK primary)
COc1cc(CC(C#N)(CO)c2nc3ccccc3[nH]2)ccc1OC(F)F (stereo not drawn)	Lmaj promast 82 (no result: ROMK primary)
Cc1cc(C(=O)CSc2nnc(-c3cccnc3)n2-c2ccccc2)c(C)n1CC1CCCO1 (stereo not drawn)	none
O=[N+]([O-])c1ccc(-c2cn(-c3ccccc3)c(=S)[nH]2)cc1	none (no result: Insulin prom inh, ROMK primary)
COc1ccc(NC(=O)CSc2nc3ccccc3n2-c2ccccc2)c([N+](=O)[O-])c1	Lmaj promast 70 (no result: ROMK primary)
COc1ccc(Cl)cc1NC(=O)COC(=O)CNC(=O)c1ccc([N+](=O)[O-])c(C)c1	Lmaj promast 56.4
COc1ccc2c(c1)CCc1c(C(=O)NCc3ccc(Cl)cc3)noc1-2	none (no result: Insulin prom up)
O=C(Nc1ccc(Nc2ccccc2)cc1)C(Cl)(Cl)Cl	Lmaj promast 78
COc1cccc(C2CC(c3ccc(Br)cc3)=NN2C(=O)c2ccncc2)c1OC (stereo not drawn)	Lmaj promast 61 (no result: Insulin prom up)
CCN(CC)C(=O)C1CCCN(C(=O)Nc2ccccc2)C1 (stereo not drawn)	none (no result: KCC2 mod, Insulin prom up, ROMK primary)
Cc1ccc(C(=O)c2oc3nc(C)cc(C)c3c2N)cc1	Lmaj promast 64 (no result: ROMK primary)
Cc1noc(C)c1COC(=O)/C=C/c1ccc(Cl)cc1	none
Cc1nn(-c2ccccc2)c2c1C(c1ccncc1)C(C#N)=C(N)O2 (stereo not drawn)	none (no result: Insulin prom inh)
Cc1ccc(CNC(=O)Cn2c(=O)n(-c3ccccc3)c(=O)c3sccc32)cc1	none (no result: Insulin prom inh)
CC(C)Oc1cccc(C(=O)NC(=S)N2CCN(c3ccc(C(F)(F)F)cc3[N+](=O)[O-])CC2)c1	KCC2 mod 17.6 (no result: Insulin prom inh)
COc1cc(Nc2nc3ccccc3n3nnnc23)cc(OC)c1OC	none (no result: Insulin prom inh, ROMK primary)
O=C(Cc1csc(N2CCOCC2)n1)N/N=C/c1ccc(Cl)cc1Cl	Lmaj promast 69
Cc1ccc(S(=O)(=O)N2CCOCC2)cc1C(=O)Nc1ccc2c(c1)CCC2	Lmaj promast 52 (no result: ROMK primary)
Oc1ccc(Cl)cc1C1=Nc2ccccc2N=C(c2ccco2)C1	Insulin prom up 4.3
Cc1ccc(Cn2ncc3c(N4CCN(c5ccc(C)cc5)CC4)ncnc32)cc1	none (no result: KCC2 mod, Insulin prom inh)
CSc1ccc(CN2CCCC(CO)(Cc3ccccc3)C2)cc1 (stereo not drawn)	Lmaj promast 64.3
COc1ccc(-c2csc(/C(C#N)=C\c3ccc(O)c([N+](=O)[O-])c3)n2)cc1OC	none (no result: Insulin prom inh, WT yeast gro inh, Lmaj promast)
OC(COCCOc1ccc(Br)cc1)CN1CCCCC1 (stereo not drawn)	Lmaj promast 71
COC(=O)CSc1nc(N)c2c3c(sc2n1)C(c1ccccc1)SC(c1ccccc1)C3 (stereo not drawn)	WT yeast gro inh 66.9, Lmaj promast 85.2 (no result: ROMK primary)
CCCCC(c1nnnn1C1CCCC1)N1CCN(C2CCCC2)CC1 (stereo not drawn)	ROMK primary -3.2 (no result: KCC2 mod)
CC1(C)CC(CCNS(=O)(=O)c2ccccc2)(c2ccccc2)CCO1 (stereo not drawn)	Lmaj promast 99.6 (no result: Insulin prom up)
COc1ccc(OC)c(NC(=O)c2ccccc2N(Cc2ccccc2)S(C)(=O)=O)c1	Lmaj promast 79.8
S=C(c1ccc(-c2ccccc2Cl)o1)N1CCCCC1	none (no result: Insulin prom inh, ROMK primary)
O=C1Nc2ccccc2Nc2ncccc21	none (no result: Insulin prom inh)
Cc1ccc(-c2cc(C(F)F)n3ncc(C(=O)N4CCN5CCCC5C4)c3n2)cc1 (stereo not drawn)	WT yeast gro inh 66, Lmaj promast 55 (no result: ROMK primary)
Cc1cccc(OCCNc2nc3c(c(=O)n(C)c(=O)n3C)n2C)c1	Insulin prom up 4.22 (no result: KCC2 mod)
O=C(CSc1ccc(Cl)cc1)Nc1ccccc1N1CCN(C(=O)c2ccccc2)CC1	Lmaj promast 72 (no result: KCC2 mod)
CCC(=O)Nc1ccc(Nc2ccccc2)cc1	Lmaj promast 93 (no result: ROMK primary)
c1ccc(-n2nnnc2Oc2ccc(-n3ccnc3)cc2)cc1	none (no result: Insulin prom inh)
CCCC(=O)NC(=S)Nc1cccc(Cl)c1N1CCCC1	none (no result: Insulin prom inh)
CC1CCc2cc(F)ccc2N1C(=O)CSc1nnc2c(n1)[nH]c1ccc(F)cc12 (stereo not drawn)	none (no result: KCC2 mod, ROMK primary)
CCn1cc(/C=C/C(=O)Nc2ccn(Cc3c(F)c(F)c(F)c(F)c3F)n2)cn1	none
CCC(=O)n1nc(-c2ccco2)nc1N	none (no result: ROMK primary)
Cc1cccc(-c2nsc(SCC(=O)NCC3CCCO3)n2)c1 (stereo not drawn)	none
O=C(O)/C=C1\NC(=O)c2ccccc21	none (no result: KCC2 mod)
CC(=O)c1nc(N2C(=O)CC(Cc3cc(C)cc(C)c3)C2=O)sc1C (stereo not drawn)	Lmaj promast 53.6
O=C(CSCc1ccccc1)N=Nc1c(O)[nH]c2ccccc12	KCC2 mod 8.6
Cc1[nH]n(-c2ccccc2)c(=O)c1-c1ccccc1	none (no result: ROMK primary)
O=C(O)CCS(=O)(=O)Cc1ccccc1F	none (no result: Insulin prom inh, ROMK primary)
CCN1CCCC1CNC(=O)C(=O)Nc1ccccc1 (stereo not drawn)	none (no result: ROMK primary)
Cc1ccccc1/C=C/C(=O)NCC(=O)N1CCC(N(C)C2CCCCC2C)CC1 (stereo not drawn)	none (no result: Insulin prom up, Insulin prom inh)
O=C1Nc2ccccc2C(O)(C(=O)NCc2ccco2)N1c1ccccc1 (stereo not drawn)	none (no result: Insulin prom inh, ROMK primary)
O=C(CN1CCN(C(=O)c2ccco2)CC1)Nc1ccc(Cl)c(S(=O)(=O)N2CCOCC2)c1	none
COC(=O)c1sc(NC(=O)CSc2nc3cccnc3n2C2CCCCC2)nc1C	Lmaj promast 61 (no result: KCC2 mod, Insulin prom inh)
O=C(/C=C/Nc1ccc([N+](=O)[O-])cc1Br)c1cccc2ccccc12	Lmaj promast 75
N=C(N)SCc1nc2ccccc2c(=O)n1-c1ccccc1	none
S=c1nc[nH]c2c1[nH]c1ccc(Cl)cc12	none (no result: Insulin prom inh, WT yeast gro inh, ROMK primary, Lmaj promast)
